# Records with an inconclusive call do not appear. Unmarked numbers belong to inactive results. Calls of active or inactive are those of the source. Calls come from the whole dose curve; as a rule, active = well fitted activation curve with a large enough effect; inconclusive = small, poorly fitted or top-dose-only effect; inactive = flat fitted curve, though single readings scatter. Bridge positions count the residues as written; N and C are the ends. Square brackets hold non-standard residues; d marks the D form. Side chains are listed from the residue outwards. Peptide text beside a SMILES is read from it. * marks the point of attachment. Phg(4-OMe) = COc1ccc([C@H](N)C(=O)O)cc1; d(aIle) = CC[C@H](C)[C@@H](N)C(=O)O; d(aThr) = C[C@@H](O)[C@@H](N)C(=O)O; NMeF = CN[C@@H](Cc1ccccc1)C(=O)O; Isobutyryl = CC(C)C(=O)*
# Assay: qHTS for Hypoxia signaling pathway (HIF-1) agonists against the NCATS CANVASS Library (AID 1347375); note: 0% is about no effect
# Details: HRE-bla ME-180 cells, HIF-1 beta-lactamase reporter, 17 h; series mostly up to 38.3 µM
# Procedure, shortened: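 HRE-bla ME-180 cells (0.5% dialyzed FBS) were pre-incubated 5 hrs at 37C, then exposed to compounds in an 11-point series for 17 hrs. Read-out was CCF4-AM beta-lactamase FRET (460/530 nm emissions), with CellTiter-Glo viability in the same wells.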
Compound,outcome,activation
CCC(=O)CCCCC[C@@H]1NC(=O)[C@H]2CCCCN2C(=O)[C@H](C(C)C)NC(=O)[C@H](Cc2cn(OC)c3ccccc23)NC1=O,inactive,
C=C[C@@]1(C)CC[C@@H]([C@H](C)C(=O)/C=C/C(C)(C)O)O1,inactive,
COc1ccc([C@@H]2CC(=O)c3c(cc(O)c(C/C=C(\C)CCC=C(C)C)c3O)O2)cc1,,1.16% [at 7.64 µM]
O=c1cc(-c2ccc(O)c(O)c2)oc2cc(O[C@@H]3O[C@H](CO)[C@@H](O)[C@H](O)[C@H]3O)cc(O)c12,inactive,
CC[C@H](C)[C@H]1NC(=O)[C@@H](NC(=O)C(C)C)[C@@H](C)OC(=O)[C@H](COC(=O)CNC(C)=O)NC(=O)[C@@H]([C@@H](C)O)NC(=O)[C@H](Cc2ccccc2)N(C)C(=O)[C@H](c2ccc(OC)cc2)NC1=O (Isobutyryl-T[d(aIle)][Phg(4-OMe)][NMeF][d(aThr)]S([Gly-Ac]); ester 1-C),inactive,
C[n+]1cc2cc(C(N)=O)[nH]c3c(=N)c(Cl)c(N)c1c23,inactive,
C/C1=C/[C@@H](C)[C@H](O)[C@@H](O)/C=C/CC/C=C/C(=O)O[C@@H]1[C@H](C)C(=O)CCCC1CC(=O)NC(=O)C1,inactive,
COc1ccc2[nH]c3c(c2c1)CCN1C[C@H]2C[C@@H](OC(=O)c4cc(OC)c(OC)c(OC)c4)[C@H](OC)[C@@H](OC)[C@H]2C[C@H]31,inactive,
C=C[C@](Cl)(CBr)CCC=C(C)C,inactive,
C=C1CC[C@@H](Br)C(C)(C)[C@]12CC=C(C)C(=O)C2,inactive,
COc1cc2c(cc1OC)[C@@H](c1ccc3c(c1)OCO3)C(C)C(C)C2=O (some centres undefined),inactive,
C[C@H]1C=C[C@H]2CCCC[C@@H]2[C@H]1C(=O)[C@H]1CC2=C(C(=O)O)CCN2C1=O,inactive,
CC(C)[C@]12CC[C@@]3(C)[C@H](C)CC[C@H](O)[C@@]3(CC1)c1cc3c(cc12)[nH]c1ccccc13,inactive,
C/C=C1/CN2C3CC1C1C=CC(=O)N4c5ccccc5[C@@]3(C[C@@H]2C2=C[C@H]3C5CC6N(CC[C@@]67c6ccccc6N(C2=O)[C@@H]37)C/C5=C/C)[C@H]14 (some centres undefined),inactive,
CC(C)=CCC[C@]12c3cc4c(cc3CC[C@@]1(C)[C@H](C)CC[C@@H]2O)[nH]c1ccccc14,inactive,
C=CC(CCCCC)C1C(=O)NC(=O)C1C(=O)C1C2C(C)CC(C(=O)O)CC2CC1(O)C(=O)/C=C/C (centres undefined),inactive,
COc1c(O)cc2c(c1O)C(=O)c1c(coc1C)C2=O,inactive,
COc1cc2c(c(O)c1O)C(=O)c1c(coc1C)C2=O,inactive,
C/C=C/C1C=CC2CC(C)CC(C)C2C1C(=O)CC(=O)NC(CO)C/C=C/CCCCC (centres undefined),inactive,
